Our source for the cell event count values is PubChem BioAssay AID1076 (NMMLSC, 2008).

Calls of active or inactive are those of the source.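 How the source made its calls: active means cell event count below 40, meaning activity score above 60 where score is 100 minus count; inactive means the rest.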

The nature of the assay: cytotoxicity in LNCaP prostate cells – cell-based, cell event count, single point, cytotoxicity control for prostate differentiation activator project, confirmation (AID 1076).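 Further: counts scatter-gated live cells after medium removal discards detached dead cells.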 The following applies: LNCaP cell loss, flow cytometry event count, 4 d, stronger effect = lower value.

Regarding `COc1cccc(-c2cc(C(=O)N3CCCc4ccccc43)no2)c1`, the cell event count reads like this: (at 100 µM) 9 (inactive); (event count, at 10 µM) 336.
In the case of `Cc1oc(-c2cccc(Cl)c2)nc1CN1CCC(C(=O)NCc2cccnc2)CC1`, the cell event count was 38 (inactive) (at 100 µM) and 150 (event count, at 10 µM).
Turning to `O=C(NCCCN1CCN(c2ccccc2F)CC1)C1CCCN(S(=O)(=O)c2cnc[nH]2)C1` (centres undefined), the cell event count is 425 (inactive) (at 100 µM) and 166 (event count, at 10 µM).
Taken in the same sequence, the figures for `CCn1c(=S)ccc2ccc(OC)cc21` were 139 (inactive) and 118.
In the same order, the values of `COC(=O)Nc1sccc1C(=O)Nc1sccc1C(=O)OC` are 144 (inactive) and 182.
Consider `CCn1c(=O)cc(SCC(=O)N2CCN(C3CCCCC3)CC2)c2ccccc21`, for which the cell event count is, setting by setting: (at 100 µM) 6 (inactive); (event count, at 10 µM) 402.
Consider `COc1ccc(Cc2nc(-c3ccc(-n4cccc4)cc3)no2)cc1OC`, for which the cell event count was 17 (active) (at 100 µM) and 28 (event count, at 10 µM).
As for `CCN1CCN(C(=O)C2CCN(Cc3nc(-c4cccc(Cl)c4)oc3C)CC2)CC1`, the cell event count was 12 (inactive) (at 100 µM) and 192 (event count, at 10 µM).
Consider `CCOC(=O)N1CCN(CC(=O)Nc2cc(C)nn2-c2nc3ccccc3s2)CC1`, for which the cell event count (at 100 µM) was 259 (inactive) and the cell event count (event count, at 10 µM) came out at 245.
Turning to `O=C(Nc1cccc(Cl)c1)N1CCN(Cc2ccccc2)CC1`, the cell event count by setting is: (at 100 µM) 42 (inactive); (event count, at 10 µM) 132.
Taken in the same sequence, the figures for `CCOC(=O)CSc1nnc(CNC(=O)c2ccccc2OC)n1-c1ccc(OC)cc1` were 256 (inactive) and 156.
`Nc1cccc2cnccc12`: the cell event count is 241 (inactive) (at 100 µM) and 168 (event count, at 10 µM).
In the same order, the values of `COc1ccc(-c2cc(-c3ccc(F)cc3)nc(N3CCN(C)CC3)n2)cc1` are 3 (inactive) and 118.
`Cc1cccc(-c2nc(CN3CCCC(C(=O)NC4CCCC4)C3)c(C)o2)c1` (centres undefined): the cell event count by setting is: (at 100 µM) 29 (inactive); (event count, at 10 µM) 328.
On to `O=C(Nc1ccc2oc(Cc3ccc(Cl)cc3)nc2c1)c1cccnc1`, for which the cell event count reads like this: (at 100 µM) 17 (inactive); (event count, at 10 µM) 96.
In the same order, the values of `O=C(CCNC(=O)Cn1ccc2ccccc2c1=O)NCCCN1CCN(c2ccccc2F)CC1` are 112 (inactive) and 126.
In the same order, the values of `COc1cccc(Oc2cnc(N)nc2-c2ccc(OC)cc2O)c1` are 9 (inactive) and 180.
As to `O=C(CCn1c(=O)oc2ccccc21)NCCCN1CCN(c2ccc(F)cc2)CC1`, the cell event count is 213 (inactive) (at 100 µM) and 127 (event count, at 10 µM).
In the same order, the values of `Cc1cc(=O)oc(C)c1C(=O)NCCCN1CCN(c2ccc(F)cc2)CC1` are 236 (inactive) and 100.
Consider `COc1ccc(N2CCN(CCCNC(=O)C3(S(=O)(=O)c4ccc(Cl)cc4)CC3)CC2)cc1`, for which the cell event count (at 100 µM) is 93 (inactive) and the cell event count (event count, at 10 µM) was 136.
Taken in the same sequence, the figures for `Cn1c(C(=O)NCCCN2CCN(c3ccccc3F)CC2)cc2c(=O)n(C)c3ccccc3c21` were 5 (inactive) and 170.
Taken in the same sequence, the figures for `COc1ccc(OC)c(CNC(=O)CCNC(=O)Cn2ccc3ccccc3c2=O)c1` were 63 (inactive) and 73.
For `COCCn1c(=O)[nH]c2cc(C(=O)NCCCN3CCN(c4ccc(F)cc4)CC3)ccc2c1=O`, the cell event count by setting is: (at 100 µM) 140 (inactive); (event count, at 10 µM) 194.
For the compound `Cc1ccccc1-c1nc(CN2CCC(C(=O)NCCCN3CCOCC3)CC2)c(C)o1`, the cell event count is, setting by setting: (at 100 µM) 38 (inactive); (event count, at 10 µM) 126.
Regarding `Cc1cccc(-c2nc(CN3CCCC(C(=O)NC4CCC(C)CC4)C3)c(C)o2)c1` (centres undefined), the cell event count was 5 (inactive) (at 100 µM) and 138 (event count, at 10 µM).
Consider `Cc1ccc(C2=Nc3ccccc3NC(C)(c3ccc(C)o3)C2)o1` (centres undefined), for which the cell event count was 324 (inactive) (at 100 µM) and 120 (event count, at 10 µM).
On to `COc1ccc(N2CCN(CCCNC(=O)CCCn3c(=O)[nH]c4ccsc4c3=O)CC2)cc1`, for which the cell event count (at 100 µM) is 13 (active) and the cell event count (event count, at 10 µM) was found to be 25.5.
As for `COc1ccc(-n2c3c(cc(C(=O)N4CCC(C)CC4)c2=O)C(=O)CC(C)(C)C3)cc1`, the cell event count is 115 (inactive) (at 100 µM) and 93 (event count, at 10 µM).
Taken in the same sequence, the figures for `CCN1CCCC1CNC(=O)c1cc2c(-c3cccc(OC)c3)nn(C)c2s1` (centres undefined) were 25 (inactive) and 81.5.
On to `COc1ccc(-c2cc3c(=O)n(CC(=O)NC4CCN(Cc5ccccc5)CC4)ncn3n2)cc1`, for which the cell event count was 180 (inactive) (at 100 µM) and 257 (event count, at 10 µM).
Turning to `COc1ccc(-c2coc3c(CN4CCCCC4)c(O)c(CN4CCCCC4)c(O)c3c2=O)cc1`, the cell event count reads like this: (at 100 µM) 7 (active); (event count, at 10 µM) 63.
Taken in the same sequence, the figures for `CCc1ccc(CNC(=O)CN2C(=O)COc3ccccc32)cc1` were 78 (inactive) and 118.
As to `COc1cc2c(C(=O)NCCCN3CCN(c4cccc(Cl)c4)CC3)cn(C)c(=O)c2cc1OC`, the cell event count was 15 (inactive) (at 100 µM) and 230 (event count, at 10 µM).
For `CCOC(=O)N1CCN(C(=O)Cc2ccc(-n3c(=O)[nH]c4ccccc4c3=O)cc2)CC1`, the cell event count is 302 (inactive) (at 100 µM) and 265 (event count, at 10 µM).
Consider `CCc1ccc(-c2nc(CN3CCCC(C(=O)O)C3)c(C)o2)cc1` (centres undefined), for which the cell event count was 153 (inactive) (at 100 µM) and 123 (event count, at 10 µM).
Taken in the same sequence, the figures for `CCOC(=O)C1=C(C)N=c2s/c(=C\c3ccncc3)c(=O)n2C1c1ccc2c(c1)OCO2` (centres undefined) were 17 (inactive) and 272.
Turning to `CCOC(=O)N1CCN(C(=O)CN(c2cccc(C(F)(F)F)c2)S(=O)(=O)c2ccccc2)CC1`, the cell event count (at 100 µM) was 137 (inactive) and the cell event count (event count, at 10 µM) came out at 395.
